D1 PAM: Potentiators of Human D1 Dopamine Receptor: qHTS; D(1A) dopamine receptor (Homo sapiens), P21728; HEK293 TREx D1 cells, calcium flux, dopamine EC20 potentiation; potentiation, % at 10 µM; 360,000 compounds, 0.036% hits; AID 504651, 2011; in the data active = potentiation above about 30%
Target sequence (P21728 whole entry, looked up): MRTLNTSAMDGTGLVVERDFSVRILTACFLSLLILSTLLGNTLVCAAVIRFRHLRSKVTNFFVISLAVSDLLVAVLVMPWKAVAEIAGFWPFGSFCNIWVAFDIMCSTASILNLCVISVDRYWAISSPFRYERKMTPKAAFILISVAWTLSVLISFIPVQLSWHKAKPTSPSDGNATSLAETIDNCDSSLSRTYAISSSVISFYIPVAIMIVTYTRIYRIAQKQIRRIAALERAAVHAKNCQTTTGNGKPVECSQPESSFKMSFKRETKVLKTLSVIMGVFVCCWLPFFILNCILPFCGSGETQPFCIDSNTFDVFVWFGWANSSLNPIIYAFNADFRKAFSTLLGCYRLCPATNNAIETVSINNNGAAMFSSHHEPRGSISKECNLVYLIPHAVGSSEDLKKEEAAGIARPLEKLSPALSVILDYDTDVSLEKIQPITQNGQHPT
GRP78 ERSR act: qHTS for Inducers of the Endoplasmic Reticulum Stress Response (ERSR) in Human Glioma: qHTS. Potency, µM, actives largely listed as activators. 420,000 compounds, 0.02% hits. U87-MG GRP78 promoter luciferase reporter, 16 h; active = well fitted activation curve with a large enough effect; also: series mostly up to about 76 µM; nearly all actives have a fitted effect of over 35% in size
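Stably transfected U87-MG human glioma cells carrying a GRP78-based luminescent sensor were seeded at 1000 cells/well, pin-dosed with compounds and incubated 16 h. Luciferase reagent was then added, and end-point luminescence was read after 10 min at room temperature.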
TRHR agonist: qHTS for Small Molecule Agonists and Allosteric Enhancers of Human TRH Receptor: Primary Screen for Agonists. activation, % at 2 µM. TRHR cells, calcium flux fluo-8, FDSS agonist mode. Thyrotropin-releasing hormone receptor (Homo sapiens), P34981. 360,000 compounds, 0.18% hits. AID 493084, 2011
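TRHR-expressing cells, plated overnight in medium with 10% serum, were loaded with fluo-8 calcium dye at room temperature. After a 10 s baseline, library compound was pin-added and calcium release was recorded kinetically (ex 480/em 530) as agonist response.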
TRHR PAM: qHTS for Small Molecule Agonists and Allosteric Enhancers of Human TRH Receptor: Primary Screen for Enhancers | Thyrotropin-releasing hormone receptor (Homo sapiens), P34981 | TRHR cells, fluo-8 calcium fluorescence, EC20 TRH enhancement | enhancement, % at 2 µM | 360,000 compounds, 0.66% hits; in the data active = enhancement above about 30%
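TRHR-expressing cells loaded with fluo-8 calcium dye were read kinetically (ex 480/em 530) during compound addition, then stimulated with an EC20 of TRH (10 nM final). Enhancement of the Gq-mediated intracellular calcium response was scored.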
D1 ag: Allosteric Agonists of the Human D1 Dopamine Receptor: qHTS. D(1A) dopamine receptor (Homo sapiens), P21728. HEK293 T-REx D1 cells, calcium flux, agonist mode. activation, % at 2 µM. 360,000 compounds, 1% hits
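Agonism was scored from calcium flux recorded over 180 s (1 read/s) after pintool compound addition, following a 10-cycle baseline. Cells were inducible force-coupled HEK293 TREx D1, plated overnight at 30 C and loaded with no-wash calcium dye.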
D1 antagonist: Antagonist of Human D 1 Dopamine Receptor: qHTS; D(1A) dopamine receptor (Homo sapiens), P21728; HEK293 TREx D1 cells, calcium flux, dopamine EC80; active compounds read low; activity change, negative = inhibition, % at 10 µM; 360,000 compounds, 3.2% hits; AID 504652, 2011; in the data active = activity change below about -30%
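Tetracycline-induced HEK293 Trex D1 cells, force-coupled to calcium, dye-loaded; compounds added and read 180 s, then EC80 dopamine added and calcium flux tracked kinetically another 180 s.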
Large screens that a line does not name were inactive. An excerpt weighted towards active compounds, which were near 4% of everything screened. Rule as the data show it, unless noted: active = activation above about 30%; inactive = the rest.

CCC(C)C(NC(=O)c1ccccc1NC(=O)c1ccco1)C(=O)NNC(=O)c1ccc(OC)cc1 (configuration not stated)	D1 antagonist -63
O=C(Cc1ccccc1)Nc1ccc(SC(F)F)cc1	D1 antagonist -40
CC12CCC(/C(=N/O)C1=O)C2(C)C (configuration not stated)	none (no result: D1 PAM, TRHR agonist, TRHR PAM, D1 ag, D1 antagonist)
COc1ccc(CN(C(=O)c2snc(C(N)=O)c2N)C(C(=O)NC2CCCC2)c2cc(OC)ccc2OC)cc1 (configuration not stated)	TRHR PAM 34
O=C(C[n+]1cccc(Br)c1)c1ccc2c(c1)CCCC2	none (no result: D1 PAM, TRHR agonist, TRHR PAM, D1 ag, D1 antagonist)
COC(=O)c1ccc(OCC2c3cc(OC)c(OC)cc3CCN2C(=O)C(C)C)cc1 (configuration not stated)	none
COCCn1c(/C=C/c2ccccc2)nc2ccccc21	D1 antagonist -33.8
O=C(C1CCN(S(=O)(=O)c2cccnc2)CC1)N1CCN(c2cccc(Cl)c2)CC1	D1 antagonist -83
COc1cc(/C=C(\C#N)c2nc3ccccc3[nH]2)cc(OC)c1O	TRHR agonist 65, D1 ag 109
O=[N+]([O-])c1cccc(NC(=S)NCc2ccncc2)c1	D1 antagonist -40
O=C(NC1=NCCS1)c1cc(-c2ccc(F)cc2)nc2ccccc12	D1 antagonist -37
Cc1oc(-c2cccc(NC(=O)c3ccccn3)c2)nc1CNC(=O)C#Cc1ccccc1	none (no result: D1 PAM, TRHR agonist, TRHR PAM, D1 ag, D1 antagonist)
CCCCCCOC(=O)Cc1c(C)nc(N)[nH]c1=O	none
CCOC(=O)c1c(C=O)c(C)n(Cc2ccc(C)cc2)c1C	D1 ag 104, D1 antagonist -56
O=C(COC(=O)c1ccccc1)Nc1cccc(S(=O)(=O)NC2=NCCCCC2)c1	none
CN(Cc1ccccc1)CC(O)COc1ccc(CNCc2ccc(Cl)s2)cc1 (configuration not stated)	D1 ag 54, D1 antagonist -41
COc1ccccc1Cn1c(=S)[nH]c2cc(C(=O)N3CC(C)CC(C)C3)ccc2c1=O (configuration not stated)	none (no result: D1 PAM, TRHR agonist, TRHR PAM, D1 ag, D1 antagonist)
CSc1nccc(-c2cc(Cl)c3c(c2)CC(CNC(=O)c2ccc(C)nc2)O3)n1 (configuration not stated)	none (no result: D1 PAM, TRHR agonist, TRHR PAM, D1 ag, D1 antagonist)
Cc1ncoc1C(=O)N1CCCC(CCC(=O)NCc2ccc(F)c(F)c2)C1 (configuration not stated)	none
CCN(CC)S(=O)(=O)c1ccc2nc(NC(=O)c3cncc(Br)c3)sc2c1	D1 ag 30.6
Cc1c(NC(=O)CSc2nnnn2C)c(=O)n(-c2ccccc2)n1C	D1 antagonist -35
CC(C)CC(C(=O)O)C(C)CC(=O)Nc1ccn(-c2ccccc2)n1 (configuration not stated)	none
CCC1=C/C(=C/N(C)c2ccccc2)C(=O)S1	none
COc1ccc(NC(=O)c2cccc(N3C(=O)C4C5C=CC(C6CC56)C4C3=O)c2)c(OC)c1 (configuration not stated)	D1 antagonist -38.7
Cc1c(C)n(Cc2ccccc2)c2ccc(C(=O)NCc3ccco3)cc12	D1 antagonist -70
CCN(CC)S(=O)(=O)c1cccc(-c2nnc(SCCCC(=O)c3ccc(F)cc3)o2)c1	D1 ag 34
CO[C@H]1[C@H](NC(=O)c2ccsc2)c2ccccc2C12CCN(Cc1c(O)ccc3ccccc13)CC2	none (no result: D1 PAM, TRHR agonist, TRHR PAM, D1 ag, D1 antagonist)
COc1cc(/C=C(\C#N)C(=O)c2c[nH]c3ccccc23)cc(OC)c1O	D1 ag 45
O=C(NCCO)C(=O)c1c(-c2ccccc2)cc2ccccn12	D1 antagonist -31
O=C(COC(=O)c1ccc(Cl)cc1[N+](=O)[O-])NC(=O)c1ccccc1	none
COc1cc(F)cc(F)c1[S+](=O)([O-])N1CCN([S+](=O)([O-])c2ccc3c(c2)OCCO3)CC1	none (no result: GRP78 ERSR act)
COc1ccc(CN2C(=O)c3oc4ccccc4c(=O)c3C2c2ccc(O)cc2)cc1 (configuration not stated)	none
CCOC(=O)CN1C(=O)S/C(=C/c2ccc(N3CCCCC3)o2)C1=O	D1 ag 54.6
Cc1cc(Nc2cccc(C(F)(F)F)c2)ncn1	none
Cc1cccc(N(C(=O)c2csnn2)C(C(=O)NC2CCCCC2)c2ccccn2)c1C (configuration not stated)	TRHR PAM 38
Cc1ccccc1-n1ncc(C(C)NC(=O)c2ccco2)c1C (configuration not stated)	none
CCC(C)Cn1c(/C=C/c2ccccc2)nc2ccccc21 (configuration not stated)	none
CCCC(=O)O[C@]1(C(=O)COC(C)=O)CC[C@H]2[C@@H]3C[C@H](F)C4=CC(=O)C=C[C@]4(C)[C@@]3(F)[C@@H](O)C[C@@]21C	none
CC1OC23CCCCC2C(C#N)(C(=N)O3)C1(C#N)C#N (configuration not stated)	D1 antagonist -43
CCc1ccc2c(c1)C(c1ccc([N+](=O)[O-])cc1)=NNC(c1ccc(F)cc1)=N2	D1 antagonist -40
CCOc1ccccc1N1CCN(Cc2ccc(Br)s2)CC1	none
Cc1ccc(C(NC(=O)c2cccc(S(=O)(=O)N3CCN(C)CC3)c2)c2ccccc2)cc1 (configuration not stated)	D1 antagonist -66
O=S(=O)(Cc1ccccc1)N1CCN(c2ncccn2)CC1	D1 antagonist -51
O=C(Nc1ncc(Cc2ccc(SC(F)F)cc2)s1)c1ccc(OC(F)F)cc1	D1 ag 35
CCC(C)N1C(=O)/C(=C/c2c(NCCCOC(C)C)nc3c(C)cccn3c2=O)SC1=S (configuration not stated)	TRHR agonist 34, D1 ag 81
Cc1ccccc1OCC(=O)NCC(=O)OCC(=O)c1ccc(Br)cc1	none (no result: D1 PAM, TRHR agonist, TRHR PAM, D1 ag, D1 antagonist)
O=C(NNC1=NS(=O)(=O)c2ccccc21)c1ccc(Cl)cc1	none
Cc1ncc2c(c1CNC(=O)c1cncs1)CCN(C(=O)c1csc(-c3cccs3)n1)C2	none (no result: D1 PAM, TRHR agonist, TRHR PAM, D1 ag, D1 antagonist)
O=C1NCCCC1C(=O)N/N=C/c1cccc([N+](=O)[O-])c1 (configuration not stated)	none
CC(C)(C)NC(=O)c1cc(-c2ccccc2)n[nH]1	D1 antagonist -32
O=C(NC[C@@H]1CCCN2CCCC[C@H]12)c1cnn(-c2nccc(-c3ccco3)n2)c1C1CC1	none (no result: D1 PAM, TRHR agonist, TRHR PAM, D1 ag, D1 antagonist)
Cc1cccc(C(C)(C)C)c1OCCN1CCCC1	D1 antagonist -32
C/C(=N\Nc1ccc([N+](=O)[O-])cc1)c1ccc2c(c1)OCO2	D1 ag 38, D1 antagonist -38
CCCCNC(=O)c1ccc(N2CCC3(CC2)OCCO3)c([N+](=O)[O-])c1	D1 antagonist -50
OCCOc1ccc(CN2CCCC(N3CCN(c4ccc(F)cc4)CC3)C2)cc1 (configuration not stated)	D1 antagonist -43
CCOc1ccc(CCNC(=O)c2cn(-c3ccc(OC)cc3)c(=O)c3ccccc23)cc1OCC	none

Screens deposited in PubChem BioAssay by National Center for Advancing Translational Sciences (NCATS).
